Measured values from PubChem BioAssay AID1159580 (chemical genetic matrix, 2015).
Screen size: about 5,500 compounds; about 2,000 (36%) were called active. Roughly 18% stayed inconclusive and do not appear here. Rule as the data show it: active = normalized growth mostly below about 0.91 (no sharp cut-off); inconclusive = no clear call, values can overlap the other calls; inactive = mostly above about 0.92. The list shows a part of the results.

Assay: chemical genetic growth profiling, strain panel (AID 1159580);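 also: tested at 20 µM; growth read once vehicle control cultures reached saturation at 30 °C; 1 = growth at the plate median or of vehicle wells; lower values mean less growth of the strain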
Conditions: S. cerevisiae deletion strains, growth OD

Measured: normalized growth

CC[C@]1(O)CC2CN(CCc3c([nH]c4ccccc34)[C@@](C(=O)OC)(c3cc4c(cc3OC)N(C)[C@H]3[C@@](O)(C(=O)OC)[C@H](OC(C)=O)[C@]5(CC)C=CCN6CC[C@]43[C@@H]65)C2)C1 (some centres undefined)
inactive: locus YAL021C, strain ccr4, stronger effect = lower value 1 | locus YAL026C, strain drs2, stronger effect = lower value 0.948 | locus YAL030W, strain snc1, stronger effect = lower value 0.985 | locus YBL061C, strain skt5, stronger effect = lower value 0.975 | locus YBR009C, strain hhf1, stronger effect = lower value 0.941 | locus YBR023C, strain chs3, stronger effect = lower value 0.984 | locus YBR171W, strain sec66, stronger effect = lower value 0.959 | locus YBR231C, strain swc5, stronger effect = lower value 0.982 | locus YBR279W, strain paf1, stronger effect = lower value 0.98 | locus YCL011C, strain gbp2, stronger effect = lower value 0.983 | locus YCL016C, strain dcc1, stronger effect = lower value 1.01 | locus YCL061C, strain MRC1, stronger effect = lower value 1.02 | locus YCL069W, strain vba3, stronger effect = lower value 0.969 | locus YCR088W, strain abp1, stronger effect = lower value 0.974 | locus YDL005C, strain med2, stronger effect = lower value 0.972 | locus YDL040C, strain nat1, stronger effect = lower value 0.969 | locus YDR001C, strain nth1, stronger effect = lower value 0.973 | locus YDR069C, strain doa4, stronger effect = lower value 1 | locus YDR137W, strain rgp1, stronger effect = lower value 0.979 | locus YDR159W, strain sac3, stronger effect = lower value 0.928 | locus YDR195W, strain ref2 0.951 | locus YDR297W, strain sur2, stronger effect = lower value 0.975 | locus YDR334W, strain swr1, stronger effect = lower value 0.955 | locus YDR335W, strain msn5, stronger effect = lower value 0.981 | locus YDR392W, strain spt3, stronger effect = lower value 0.859 | locus YEL003W, strain gim4, stronger effect = lower value 0.954 | locus YEL037C, strain rad23, stronger effect = lower value 0.963 | locus YEL061C, strain CIN8 (second series), stronger effect = lower value 0.962 | locus YER015W, strain faa2, stronger effect = lower value 0.961 | locus YER016W, strain bim1, stronger effect = lower value 0.989 | locus YER111C, strain swi4, stronger effect = lower value 0.972 | locus YER155C, strain BEM2 (second series), stronger effect = lower value 0.907 | locus YFR010W, strain ubp6, stronger effect = lower value 0.948 | locus YGL167C, strain pmr1, stronger effect = lower value 0.972 | locus YGL173C, strain kem1, stronger effect = lower value 0.976 | locus YGL227W, strain vid30, stronger effect = lower value 0.947 | locus YGL240W, strain doc1, stronger effect = lower value 0.954 | locus YGL253W, strain hxk2, stronger effect = lower value 1.01 | locus YHR013C, strain ard1, stronger effect = lower value 0.949 | locus YHR027C, strain rpn1, stronger effect = lower value 0.957 | locus YHR030C, strain SLT2, stronger effect = lower value 0.991 | locus YHR079C, strain IRE1, stronger effect = lower value 0.975 | locus YHR142W, strain chs7, stronger effect = lower value 1.02 | locus YJL092W, strain hpr5, stronger effect = lower value 0.973 | locus YJL095W, strain BCK1 (second series), stronger effect = lower value 0.978 | locus YJL095W, strain BCK1, stronger effect = lower value 0.992 | locus YJL115W, strain asf1, stronger effect = lower value 0.956 | locus YJL129C, strain trk1, stronger effect = lower value 0.986 | locus YJL154C, strain vps35, stronger effect = lower value 0.965 | locus YJL164C, strain tpk1, stronger effect = lower value 0.956 | locus YJL166W, strain qcr8, stronger effect = lower value 0.998 | locus YJL187C, strain SWE1, stronger effect = lower value 0.974 | locus YJR066W, strain TOR1, stronger effect = lower value 0.965 | locus YKL160W, strain elf1, stronger effect = lower value 1.05 | locus YKR026C, strain gcn3, stronger effect = lower value 0.975 | locus YKR091W, strain srl3, stronger effect = lower value 0.98 | locus YLL001W, strain dnm1, stronger effect = lower value 1.05 | locus YLL026W, stronger effect = lower value 0.979 | locus YLL041C, strain sdh2, stronger effect = lower value 0.964 | locus YLR027C, strain aat2, stronger effect = lower value 0.987 | locus YLR113W, strain HOG1, stronger effect = lower value 0.955 | locus YLR221C, strain rsa3, stronger effect = lower value 1.04 | locus YLR258W, strain gsy2, stronger effect = lower value 0.979 | locus YLR262C, strain YPT6 (second series), stronger effect = lower value 0.968 | locus YLR320W, strain mms22, stronger effect = lower value 1.04 | locus YLR342W, strain FKS1, stronger effect = lower value 0.977 | locus YLR357W, strain rsc2, stronger effect = lower value 0.974 | locus YLR370C, strain arc18, stronger effect = lower value 0.989 | locus YLR384C, strain iki3, stronger effect = lower value 0.967 | locus YML120C, strain ndi1, stronger effect = lower value 1.01 | locus YMR058W, strain fet3, stronger effect = lower value 0.977 | locus YMR125W, strain sto1, stronger effect = lower value 1.02 | locus YMR129W, stronger effect = lower value 0.967 | locus YMR205C, strain PFK2, stronger effect = lower value 1.01 | locus YMR231W, strain pep5, stronger effect = lower value 0.966 | locus YNL071W, strain lat1, stronger effect = lower value 0.963 | locus YNL183C, strain NPR1, stronger effect = lower value 0.928 | locus YNL209W, strain ssb2, stronger effect = lower value 0.973 | locus YNL248C, strain rpa49, stronger effect = lower value 1.04 | locus YNL322C, strain KRE1 (second series), stronger effect = lower value 0.977 | locus YNR049C, strain mso1, stronger effect = lower value 0.969 | locus YOR001W, strain rrp6, stronger effect = lower value 0.923 | locus YOR070C, strain gyp1, stronger effect = lower value 1 | locus YOR080W, strain dia2, stronger effect = lower value 0.96 | locus YOR083W, strain WHI5, stronger effect = lower value 1.04 | locus YOR106W, strain vam3, stronger effect = lower value 1.03 | locus YOR231W, strain MKK1, stronger effect = lower value 0.952 | locus YOR265W, strain rbl2, stronger effect = lower value 0.987 | locus YOR270C, strain vph1, stronger effect = lower value 1.06 | locus YOR290C, strain snf2, stronger effect = lower value 1.01 | locus YPL051W, strain arl3, stronger effect = lower value 1.01 | locus YPL078C, strain atp4, stronger effect = lower value 1.04 | locus YPL106C, strain sse1, stronger effect = lower value 0.931 | locus YPL240C, strain hsp82, stronger effect = lower value 0.963 | locus YPL256C, strain CLN2, stronger effect = lower value 0.942

Nc1ncnc2c1ncn2C1OC2COP(O)(=S)O[C@@H]2[C@@H]1O (some centres undefined)
inactive: locus YAL013W, strain DEP1, stronger effect = lower value 1.01 | locus YAL040C, strain CLN3, stronger effect = lower value 1.01 | locus YDR150W, strain NUM1, stronger effect = lower value 1.02 | locus YDR363W, strain ESC2, stronger effect = lower value 0.99 | locus YER002W, strain NOP16, stronger effect = lower value 0.989 | locus YGR078C, strain PAC10, stronger effect = lower value 1 | locus YJR075W, strain HOC1, stronger effect = lower value 0.997 | locus YNL128W, strain TEP1, stronger effect = lower value 1.01 | locus YNL153C, strain GIM3, stronger effect = lower value 1.03 | locus YNL175C, strain NOP13, stronger effect = lower value 1.03 | locus YNL197C, strain WHI3, stronger effect = lower value 1.02 | locus YNL224C, strain SQS1, stronger effect = lower value 1.02 | locus YOR083W, strain WHI5 (second series), stronger effect = lower value 0.997 | locus YPL241C, strain CIN2, stronger effect = lower value 1.01
